Source: PubChem BioAssay (NCI)
This is part of a sample that, as a whole, favours compounds with a hit. Of some 83,000 tested, about 20% had one in any assay.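 Growth was measured after 48 h exposure to one concentration of compound in 96-well plates. Values under 10 count as active.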 A number with no mark means an inactive call. Calls of active or inactive are those of the source.

The molecules below were run on IGROV1 ovarian (assay: NCI-60 one-dose screen, 48 h (100 = growth as untreated, 0 = no growth, -100 = all killed)). Details: 10 µM unless noted.
Description: Growth inhibition of the IGROV1 human tumor cell line is measured as a screen for anti-cancer activity. Cells are grown in 96 well plates and exposed to the test compound for 48 hours. Compounds are tested at a single concentration, which is 10^-5 M for most compounds. The reported endpoint is percent growth (GI% or GIPRCNT), where numbers from 0 - 100% represent growth inhibition, and numbers from -100% - 0 represent cell death. For example, a value of 40 represents 60% growth inhibition. A value of 0 means no net growth occurred over the course of the experiment. A value of -40 indicates 40% of cells at the beginning of the experiment died by the end of the experiment. A value of -100 means all cells are dead at the end of the experiment.
NCI-60 Human Tumor Cell Lines Screen was performed using the standard one-dose NCI protocol, which is described in more detail at https://dtp.cancer.gov/discovery_development/nci-60/default.htm.
Compounds with GIPRCNT values below 10 were considered active. Activity score was based on GIPRCNT using the following formula: […]
Score is 0 for GIPRCNT values of 100 or above, 50 for GIPRCNT values of 0, and 100 for GIPRCNT values of -100.
Work on `C(=C1c2ccccc2-c2ccccc21)c1ccncc1` yielded a growth of 44.9%. In the case of `COc1cccc(/C=N\NC(=O)c2ccncc2)c1O`, the growth is reported as 65.1%. `COc1ccc(-n2cnc3cc(C(=O)N4CCCCC4)ccc32)cc1` showed a growth of 112%. `CCOC(=O)CNC(=O)C1(NC(=O)CNC(=O)OCc2ccccc2)CCCC1` was tested, and the growth was 117%. With `COP(=O)(OC)C(c1ccc(O)cc1)(c1ccc(O)cc1)c1ccc(O)cc1` the growth was 11.3%. Molecule `O=C1NC(=O)/C(=C\c2ccco2)S1` has a growth of 114%. For `O=C1NC(=S)S/C1=C\c1cc(Br)ccc1O`, the growth was 110%. `Cc1ccc(/C=C/C(=O)c2ccc(F)cc2)s1` was tested, and the growth was 83%. For `COc1cc(-c2nc3nc4sc(C)c(C)c4c(=O)n3[nH]2)cc(OC)c1OC`, the growth was 66.6%. `N/C(=N\c1nc2ccccc2s1)NC(=O)Nc1ccccc1Cl` showed a growth of 20.8%. With `C[C@H]1c2cccc(O)c2C(O)=C2C(=O)[C@]3(O)C(O)=C(C(N)=O)C(=O)[C@@H](N(C)C)[C@@H]3[C@@H](O)[C@@H]21` the growth was 21.4%. `COc1cc(-c2nnc(-c3nc(-c4cc(OC)c(OC)c(OC)c4)n4ccccc34)o2)ccc1N` showed a growth of 56.4%. `CCOc1cc(/C=C/C(=O)C(C(=O)/C=C/c2ccc(OC(=O)CNc3nc4ccccc4[nH]3)c(OCC)c2)C(=O)CNc2nc3ccccc3[nH]2)ccc1OC(=O)CNc1nc2ccccc2[nH]1` was tested, and the growth was -33.2% (active). Work on `COc1ccc(/C=C2/SC(=Nc3c(C)nn(-c4ccccc4)c3N)NC2=O)cc1` yielded a growth of 27.2%. `Cc1ccc2nc(SCC(=O)Nc3ccc(-c4nc5ccccc5s4)c(Cl)c3)[nH]c2c1` was tested, and the growth was 100%. For `CC(=O)Nc1c(Cl)cc2c(c1Cl)Cc1cc([N+](=O)[O-])ccc1-2`, the growth was 117%. With `CN(C)CCCN=c1cc2c(=O)n(CCCN(C)C)c(=O)c3c(NCCCN(C)C)cc4c(O)n(CCCN(C)C)c(=O)c1c4c3-2` the growth was -24.6% (active). Work on `NC(=N\N=C/Cc1ccccc1)/C(N)=N\N=C\Cc1ccccc1` yielded a growth of 119%. Molecule `CCOc1nc(-c2ccco2)n2nc(-c3ccco3)cc2n1` has a growth of 106%. Molecule `COc1cccc(/C=N/Nc2nc3ccccc3s2)c1OC` has a growth of 81.9%. In the case of `CCOC(=O)Nc1ccc2c3c(cccc13)-c1ccccc1-2`, the growth is reported as 20.9%. Molecule `Nc1ccc2c(c1)C(=O)c1cc(Cl)c(Cl)cc1-2` has a growth of 94.6%. `O=[N+]([O-])c1ccc2[nH]cc(-c3c4ccccc4cc4[nH]c5ccc([N+](=O)[O-])cc5c34)c2c1` was tested, and the growth was 18.7%. For `CC(=O)N1N=C(c2ccc(C(F)(F)F)cc2)CC1c1ccc2c(c1)OCO2` (stereo not given), the growth was 67%. `O=C(CNc1ccc2c(c1)C(=O)c1ccccc1C2=O)Nc1ccc2c(c1)C(=O)c1ccccc1C2=O` was tested, and the growth was -72.9% (active). Molecule `CC(=O)O[C@H]1CC[C@@]2(C)C(=CC[C@@H]3[C@@H]2CC[C@]2(C)C(c4cccnc4)=CC[C@@H]32)C1` has a growth of 62.6%. Molecule `Cc1ncc(C(=O)Nc2ccc(CN3CCN(C)CC3)c(C(F)(F)F)c2)cc1C#Cc1cncc2ncccc12` has a growth of 24.9%. Work on `Oc1c(Cl)cc(Oc2cc(Cl)c(O)c(CN3CCOCC3)c2)cc1CN1CCOCC1` yielded a growth of 92.5%. In the case of `O=C1Nc2ccc(C(=O)O)c(O)c2C1=O`, the growth is reported as 111%. `CN1CCN(c2nc3scc(-c4ccccc4)c3c(=O)[nH]2)CC1` showed a growth of 97.6%. `N#Cc1c(NC(=O)c2ccco2)[n+]([O-])c2cc(Cl)c(Cl)cc2[n+]1[O-]` was tested, and the growth was -12.2% (active). Molecule `O=C(O)C1C(c2ccccc2)c2ccccc2C(O)C1CO` (stereo not given) has a growth of 118%. Work on `Oc1ccc(/C=N/Nc2nc3ccccc3s2)c(O)c1` yielded a growth of 22.3%. `Cc1ccc(NC(=O)c2sc3nc4c(cc3c2N)C(=O)CCC4)cc1` was tested, and the growth was 95.9%. Work on `COc1ccc2ncccc2c1Cc1c(OC)ccc2ncccc12` yielded a growth of 64.1%. Molecule `O=C1/C(=C/c2ccccc2Cl)CCc2ccccc21` has a growth of 97.3%. Molecule `Clc1ccc2c(c1)C(Br)c1cc(Cl)cc(Cl)c1-2` (stereo not given) has a growth of 57.1%. Work on `O=C1CNc2cc(Cl)ccc2N1` yielded a growth of 103%. With `C/C(=C\CCc1ccoc1)CC/C=C(\C)CCCN1CCSCC1` the growth was 93.7%. In the case of `CC(=O)c1nn(-c2ccccc2)c(=Nc2ccccc2)cc1C`, the growth is reported as 106%.
